Screening data: PubChem, Broad Institute
A selection follows.
aSyn 5UTR act: Activators via SNCA 5'UTR binding, MLPCN; alpha-synuclein 5'UTR reporter, activators screen; activity score, % (tested at 7.5 µM), hits read low; 300,000 tested, 7.1% active; AID 1814; in the data active means activity score below about -60%
* = called active by the depositor.

SMILES	aSyn 5UTR act
COc1ccc(OC)c(NS(=O)(=O)c2ccc(SC)cc2)c1	-161*
Cc1ccc(C(=O)N2C(=O)C(c3ccccc3)Oc3ccccc32)cc1 (stereo not drawn)	93
c1ccc2nc(SCc3cn4ccccc4n3)cnc2c1	-66*
CCOc1ccc(Nc2nc(-c3sc(N)nc3C)cs2)cc1	-70*
COc1ccc(NC(=O)c2ccc(C)o2)c([N+](=O)[O-])c1	-102*
CNC(=S)Nc1cccc(C(=O)OC)c1	-91*
O=C(O)Cc1sc(Nc2ccc(F)cc2)nc1-c1cccs1	-132*
O=C(CSc1ccccn1)c1ccc(F)cc1	-130*
COc1ccc(-c2nc3ccc([N+](=O)[O-])cc3o2)cc1	-192*
CCc1ccc2nc(NC(=O)C3CSC4(C)CCC(=O)N34)sc2c1 (stereo not drawn)	-107*
CC(C)Cn1c(=O)c(C(=O)Nc2ccncc2)c(O)c2ccccc21	66
Cc1nc(S(=O)(=O)N2CCOCC2)c(C#N)c(C)c1Cl	-100*
Brc1ccc(-c2nc(-c3ccccc3)no2)o1	-141*
Cc1ccc(NC(=O)c2scc3c2CCCC3)cc1	-90*
CCCn1c(CNc2ccccc2O)nc2ccccc21	-84*
CC(C)(C)C(=O)N/C(N)=N/c1nc2ccccc2o1	-63*
Cc1ccc(N(CC(=O)NCCSc2ccccn2)S(C)(=O)=O)cc1	-98*
O=C(CCc1nnc(CCCc2ccccc2)o1)N1CCCCCC1	-149*
CC(C)c1cc(C(=O)NNC(=S)NC2CCCCC2)cs1	-86*
CC/C(=N\NC(=O)c1ccc(N(C)C)cc1)c1ccccc1	-72*
Oc1ccc(-c2csc(Nc3ccccn3)n2)cc1	-163*
O=C(Nc1ccccc1N1CCCC1)c1cc2ccccc2o1	-252*
N#C/C(=C\c1cc([N+](=O)[O-])c(N2CCOCC2)cc1N1CCOCC1)c1nc2ccccc2[nH]1	-92*
Cc1cc(N2CCN(C)CC2)nc2ccc(NC(=S)NCc3cccs3)cc12	-78*
O=C(CSc1cccc[n+]1[O-])c1cc2ccccc2o1	-101*
SMILES	aSyn 5UTR act
NC(=O)CN1C(=O)C(O)(CC(=O)/C=C\c2ccc3c(c2)OCO3)c2ccccc21 (stereo not drawn)	-70*
CC(C)n1c(SCC(=O)N2c3ccccc3Sc3ccccc32)nc2c1c(=O)n(C)c(=O)n2C	58
O=C(O)c1ccc(N/N=C/c2ccc(-c3ccccc3)cc2)cc1	-78*
CC(=O)c1ccc(N2CCc3ccccc3C2)c([N+](=O)[O-])c1	-68*
Cc1cc(C(=O)Nc2ccc3[nH]ccc3c2)no1	-152*
O=C(COc1ccccc1C(=O)c1cnn(-c2ccccc2)c1)Nc1ccccc1	-73*
Cc1cc(C)n(-c2nc(NCC(C)O)c3c4c(sc3n2)CCCC4)n1 (stereo not drawn)	-62*
Nc1nc(-c2ccc3ccccc3c2)cs1	-193*
CCOc1cc(/C=C2\N=C(C)OC2=O)cc(Br)c1OCC(=O)OC	-64*
CCc1nc2ccc(C(=O)NCCc3ccco3)cc2nc1CC	-63*
CCc1ccc(/C=C2\SC(=S)N(CCCC(=O)Nc3ccccn3)C2=O)cc1	73
O=C(Nc1ccc2c(c1)Cc1ccccc1-2)c1cccnc1	-122*
O=C(NC(=Nc1nc2ccccc2o1)NC(=O)c1ccccc1)c1ccccc1	-105*
COc1ccc(NCC(=O)Nc2ccccc2C#N)cc1Cl	-68*
CNS(=O)(=O)c1ccc(NC(=S)Nc2ccc3c(c2)OCO3)cc1	-129*
O=C(CNC(=O)c1ccc2c(c1)OCO2)Nc1ncccc1O	-77*
O=C(Nc1ccccc1)c1ccc(NC(=O)C2CC2)cc1	-105*
CCOc1ccc(-n2nc3ccc(NC(=O)c4ccc5c(c4)OCCO5)cc3n2)cc1	47
COc1ccc(NC(=O)c2ccccc2F)cc1Cl	-156*
Cc1occc1C(=O)NN=C1C2CC3CC(C2)CC1C3	-141*
COc1ccccc1/C=N\Nc1ccccc1[N+](=O)[O-]	-91*
O=C(CCCN1C(=O)/C(=C/c2ccccc2Cl)SC1=S)NNC(=O)c1ccccc1	62
Clc1ccc(-c2ccc(SCc3ccccn3)nn2)cc1	-141*
O=C(N/N=C/c1cccc(F)c1)c1c(O)c2c([nH]c1=O)CCCC2	-137*
NS(=O)(=O)c1ccc(N/C=C\C(=O)c2ccc(F)cc2)cc1	-118*
SMILES	aSyn 5UTR act
CCCCn1cnc2c(cnn2-c2ccc(F)cc2)c1=O	-123*
O=C(Nc1nc(-c2ccccc2)cs1)Nc1ccc(F)cc1F	-63*
Cc1ccc(C(=O)CSc2nnc(-c3ccco3)n2Cc2ccccc2)cc1	-97*
S=c1[nH]c(-c2ccccc2)cn1-c1ccccc1	-75*
CC(=O)c1sc(N/N=C\c2ccc(Br)cc2)nc1C	-79*
O=C(COC(=O)c1ccccc1Nc1ccc(SC(F)F)cc1)NC1CC1	-100*
COc1ccc(C(=O)C(OC(=O)c2ccccc2Cl)c2ccccc2)cc1 (stereo not drawn)	-104*
CC1CN(C(=O)c2ccc(COc3ccc(C(C)C)cc3)o2)CC(C)O1 (stereo not drawn)	-110*
Cc1ccc(C(=O)/C=C/c2ccc(-c3ccc(C)cc3)o2)cc1	-73*
COC(=O)c1cccc(Nc2ncnc3ccc(C)cc23)c1	-88*
COc1ccc(-c2csc(Nc3ncccc3C)n2)cc1OC	-172*
Cc1ccc2oc(=O)c(/C=C(\O)c3ccccc3)nc2c1	-79*
CCCCCCSc1nsc(NC(C)=O)n1	-97*
COc1ccc(-n2cc(-c3ccccc3)[nH]c2=S)c(OC)c1	-75*
Cc1cccc(/C=C\c2nc3ccccc3c(=O)[nH]2)c1	-74*
CCc1ccn2cc(-c3cc(-c4ccccc4)no3)nc2c1	94
O=C(NC1CCCC1)c1cc2ccccc2o1	-107*
O=C(CC1CCCC1)Nc1ccc2c(c1)CCC2	-112*
COc1ccc(-c2csc(-c3ccc(O)cc3)n2)cc1	-215*
CC(C)c1ccc(C2C3=C(COC3=O)Nc3cc4c(cc32)OCO4)cc1 (stereo not drawn)	123
O=C(NNC(=O)c1ccccc1Br)c1cccc(Cl)c1	-92*
Clc1ccc(COn2nnc3ccccc32)c(Cl)c1	-151*
COc1ccc(OCc2cc(C(=O)N3CCCC(O)C3)no2)c2ccccc12 (stereo not drawn)	-104*
CCOc1ccc(C(=O)Nc2ccc(Cl)cn2)cc1Cl	-182*
CC(=O)Nc1cc(-c2ccc(Cl)cc2)[nH]n1	-141*
SMILES	aSyn 5UTR act
N#Cc1ccc(OCc2noc(-c3ccsc3)n2)cc1	-81*
CN(CC(=O)NCCc1ccccc1)Cc1ccco1	-81*
C/C(=N\Nc1ccc(C)c(Cl)c1)c1ccncc1	-77*
COc1ccc2c(C)nc(Nc3nc(C)c(C)c(=O)[nH]3)nc2c1	103
CCOC(=O)c1ccc(NC(=S)Nc2cccc(N)n2)cc1	-147*
COc1ccc2oc(C(=O)Nc3ccc(C)cn3)c(C)c2c1	-124*
Cc1ccc(C)c(-c2nc3ccc(N)cc3[nH]2)c1	-64*
Cc1cc(NC(=O)C2COc3ccccc3O2)no1 (stereo not drawn)	-115*
Cc1nc(Nc2ccccc2)sc1C(=O)Nc1ccccc1	-102*
CC(=O)n1cc(N(C(=O)CCl)c2ccc(C)cc2)c2ccccc21	89
Cc1ccc(Nc2nc(-c3sc(N)nc3C)cs2)cc1	-134*
Cc1ccc(-c2nnc(SCC(=O)N3CCCC3)o2)cc1C	-83*
O=C(c1ccccc1)c1c(O)nc(-c2ccccc2)n(-c2ccccc2)c1=O	-67*
O=c1c2ccccc2nc(COc2ccccc2)n1/N=C/c1ccco1	-86*
CC1CCc2sc(C(=O)NC(C)C3CCCO3)cc2C1 (stereo not drawn)	-96*
